From PubChem BioAssay AID687030 (Broad Institute, 2013)
Screen size: about 1,400 compounds; about 10 (0.7%) were called active. No rule for the calls is given here. Not all results are given here. Entries that show only a call come without a potency. Potency and affinity values are given separately.

Assay: BHK-21 cell toxicity, dose response, cytotoxicity control, plate reader, cherry-pick samples (AID 687030);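 also: cells were exposed to compound for three days before reading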
Conditions: BHK-21 cells; series mostly up to 19.5 µM

**Q.** For OC(c1ccccc1)C(NCc1ccccc1)c1ccccc1 (stereo not drawn), which outcome is on record?
**A.** inactive

**Q.** Which outcome does the source give for CCC(=O)Nc1ccc(NC(=O)c2oc3ccccc3c2C)cc1 here?
**A.** inactive

**Q.** Which outcome does the source give for CC1(C)CC(NC(=O)COc2ccccc2Cl)CC(C)(C)N1 here?
**A.** inactive

**Q.** For O=C(NC1CCCC1)C(C1CC1)n1c(C2CCCC2)nc2ccccc21 (stereo not drawn), which outcome is on record?
**A.** inactive

**Q.** With CCOC(=O)c1ccc(S(=O)(=O)N2CCC(N3CCCCC3)CC2)cc1 as the molecule, how does the outcome read?
**A.** inactive

**Q.** Which outcome does the source give for CCc1ccc(NC(=O)N(CCCN2CCOCC2)Cc2cccs2)cc1 here?
**A.** inactive

**Q.** Which outcome does the source give for COc1ccc(N(C(=O)c2cccnc2)S(=O)(=O)c2ccc(OC)c(OC)c2)cc1 here?
**A.** inactive

**Q.** For CO[C@@H]1CN(C)C(=O)c2ccc(NC(C)=O)cc2OC[C@@H](C)N(S(C)(=O)=O)C[C@H]1C, which outcome is on record?
**A.** inactive

**Q.** With CCc1ccc2cc(C)cc(C)c2n1 as the molecule, how does the outcome read?
**A.** inactive

**Q.** With COc1ccc(S(=O)(=O)Nc2ccc3c(c2)C(=O)N([C@@H](C)CO)C[C@@H](C)[C@H](CN(C)S(=O)(=O)c2ccc(Cl)cc2)O3)cc1 as the molecule, how does the outcome read?
**A.** inactive

**Q.** For CCCn1c(-c2ccc[nH]c2=O)nc2cc(C)c(C)cc21, which outcome is on record?
**A.** inactive

**Q.** For C[C@H]1CCCCO[C@@H](CN(C)C(=O)Nc2cccc3ccccc23)[C@@H](C)CN([C@@H](C)CO)C(=O)c2cc(NC(=O)Cc3ccccc3)ccc2O1, which outcome is on record?
**A.** inactive

**Q.** Which outcome does the source give for Cc1cccc(C(=O)N2CCC(=O)N([C@H](COCc3ccc(Cl)cc3)Cc3ccccc3)CC2)c1 here?
**A.** inactive

**Q.** With Cc1c(C(=O)Nc2ccccc2F)sc2ncn(CC(=O)N3CCOCC3)c(=O)c12 as the molecule, how does the outcome read?
**A.** inactive

**Q.** Which outcome does the source give for Cc1nc2ccc(C(=O)NC(C)(C)C)cn2c1N(C)C(=O)CCc1ccccc1 here?
**A.** inactive

**Q.** With O=C(Nc1ccc2ccccc2c1)C(C1CC1)n1c(=O)c(-c2cc3ccccc3[nH]2)nc2ccccc21 (stereo not drawn) as the molecule, how does the outcome read?
**A.** inactive

**Q.** For COc1ccc(CCC(C)NCc2ccc(F)cc2)cc1 (stereo not drawn), which outcome is on record?
**A.** inactive

**Q.** Which outcome does the source give for CCCn1c(=N)n(CC(O)COc2ccc(C)cc2)c2ccccc21 (stereo not drawn) here?
**A.** inactive

**Q.** Which outcome does the source give for CCN(C(=O)COC(=O)c1cc2c(s1)CCCCC2)C1CCS(=O)(=O)C1 (stereo not drawn) here?
**A.** inactive

**Q.** For Cc1cc(C)n2c(NC3CCCC3)c(-c3cccnc3)nc2n1, which outcome is on record?
**A.** inactive

**Q.** With CCOC(=O)C1CCN(Cc2c(C(=O)N3CCOCC3)nc3c(C)cccn23)CC1 as the molecule, how does the outcome read?
**A.** inactive

**Q.** For CCCCC[C@H]1CN(CCc2ccccc2)C(=O)[C@@H]1CC(=O)NCc1ccc(OC)cc1, which outcome is on record?
**A.** inactive

**Q.** For CO[C@H]1CN(C)C(=O)c2cc(NC(=O)c3ccccc3F)ccc2OC[C@H](C)N(CC2CCOCC2)C[C@H]1C, which outcome is on record?
**A.** inactive

**Q.** Which outcome does the source give for CC(=O)N[C@@H]1CC[C@H](CCNC(=O)C2CCCC2)O[C@H]1CO here?
**A.** inactive

**Q.** For CC(C)NC(=O)Nc1ccc2c(c1)C(=O)N([C@@H](C)CO)C[C@H](C)[C@H](CN(C)C(=O)Nc1ccc3c(c1)OCO3)O2, which outcome is on record?
**A.** inactive

**Q.** Which outcome does the source give for COc1ccc(NC(=O)Nc2cccc3c2O[C@H](CN(C)S(=O)(=O)c2ccccc2)[C@H](C)CN([C@@H](C)CO)C3=O)cc1 here?
**A.** inactive

**Q.** Which outcome does the source give for COc1ccc(S(=O)(=O)N2CCCC2C(=O)NCC(=O)Nc2cccc(Cl)c2C)cc1 (stereo not drawn) here?
**A.** inactive

**Q.** With O=C(NCc1ccncc1)c1cccc(NS(=O)(=O)c2ccc(F)c(F)c2)c1 as the molecule, how does the outcome read?
**A.** inactive
